PKA-R2B act: activates the human PKA-R2B holoenzyme complex; PKA-R2B holoenzyme dissociation, Cy5-IP20 fluorescence polarization; R2B truncated from residue 108, S112A mutant; 0% DMSO only, 100% 113 µM cGMP; activation, % at 11.4 µM; 0.079% of 340,000 active;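 active means activation above a cutoff set at the mean over all compounds plus 3 SD, cut at about 18% in these data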;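 further: higher means more holoenzyme dissociation and a rise in polarization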
PAFAH1B2 FP inh: inhibitors of human PAFAH1B2. P68402. recombinant PAFAH1B2, FP-rhodamine activity probe, fluorescence polarization. inhibition, % at 3.39 µM. 1.2% of 340,000 active. AID 492953;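 active means inhibition above the mean of all tested compounds plus 3 SD, cut at about 24% in these data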;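 further: 0% = enzyme with DMSO and 100% = wells lacking PAFAH1B2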
Target sequence (P68402 whole entry, looked up): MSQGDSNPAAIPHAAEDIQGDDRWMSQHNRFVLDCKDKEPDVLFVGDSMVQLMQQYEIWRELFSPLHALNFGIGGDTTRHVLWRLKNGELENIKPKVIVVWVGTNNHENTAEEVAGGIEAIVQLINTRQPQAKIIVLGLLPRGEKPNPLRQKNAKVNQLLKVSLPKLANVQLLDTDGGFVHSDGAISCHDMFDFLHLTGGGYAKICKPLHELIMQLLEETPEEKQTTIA
pPAFAH FP inh: inhibitors of human plasma PAF acetylhydrolase (pPAFAH); Q13093; recombinant pPAFAH, FP-rhodamine probe fluorescence polarization; inhibition, % at 3.39 µM; 1.5% of 330,000 active; AID 463082;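 active means inhibition above the mean inhibition across the screen plus 3 SD, cut at about 25% in these data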;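 further: inhibitors block binding of the rhodamine activity-based probe so polarization drops; 0% = enzyme with DMSO and 100% = wells lacking pPAFAH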
PAFAH2 FP inh: PAFAH2 (human) inhibition; Q99487; recombinant PAFAH2, FP-rhodamine activity probe, fluorescence polarization; inhibition, % at 3.39 µM; 0.99% of 340,000 active;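 active means inhibition above the mean over all tested compounds plus 3 SD, cut at about 30% in these data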;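 further: inhibitors block probe labeling of enzyme so polarization drops; 0% = enzyme with DMSO and 100% = wells lacking PAFAH2 protein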
PAFAH1B3 FP inh: PAFAH1B3 (human) inhibition; 0.28% of 340,000 active; recombinant PAFAH1B3, FP-rhodamine probe, fluorescence polarization; Q15102; inhibition, % at 3.39 µM;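 active means inhibition above the screen-wide average of all tested compounds plus 3 SD, cut at about 25% in these data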;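 further: 0% = enzyme with DMSO only and 100% = wells lacking PAFAH1B3 protein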
Target sequence (Q15102 whole entry, looked up): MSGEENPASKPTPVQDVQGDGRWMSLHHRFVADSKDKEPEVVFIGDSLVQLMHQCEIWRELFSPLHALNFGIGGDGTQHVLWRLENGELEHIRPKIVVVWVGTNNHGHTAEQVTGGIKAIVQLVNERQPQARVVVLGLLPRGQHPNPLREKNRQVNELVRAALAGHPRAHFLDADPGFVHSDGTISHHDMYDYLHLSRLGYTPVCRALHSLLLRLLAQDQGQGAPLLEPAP
PKA-R1A activ: activators of PKA-R1A complex. P00514+P68181. PKA-R1A dissociation, Cy5-IP20 fluorescence polarization; scaled: DMSO 0%, 113 µM cGMP 100%. activation, % at 11.4 µM. 0.083% of 340,000 active. AID 504707;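 active means percent activation above the mean of all tested compounds plus 3 SD, cut at about 19% in these data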;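 further: higher means more PKAc released from R1A so a rise in polarization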
PAFAH2 FP conf: PAFAH2 (human) inhibition, confirmed; shares compounds with PAFAH2 FP inh; recombinant PAFAH2, FP-rhodamine activity probe, fluorescence polarization; inhibition, % at 3.39 µM; 65% of 2,300 active; AID 493030;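 active means mean inhibition over three repeats above a set limit taken from the earlier primary screen, cut at about 30% in these data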;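 further: inhibitor blocks binding of rhodamine activity probe so polarization falls; 0% = enzyme with DMSO and 100% = wells lacking PAFAH2 protein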
Active calls of the source: *; · = no result given. Rows were chosen to be rich in hits. Some 2.6% of all compounds tested hit in one or more screens of this group.

SMILES | PKA-R2B act | PAFAH1B2 FP inh | pPAFAH FP inh | PAFAH2 FP inh | PAFAH1B3 FP inh | PKA-R1A activ | PAFAH2 FP conf
CC(C)C(NC(=O)c1ccc(C(C)(C)C)cc1)C(=O)Nc1ccc(N2CCOCC2)cc1 (configuration not stated) | -4.8 | 0.1 | 3.8 | -2.6 | 2.1 | 2.6 | ·
O=C(OCc1ccccc1)c1ccc(NCc2cc(O)ccc2O)cc1 | -7.2 | 2.0 | · | 71.7* | 14.4 | -3.3 | 56.7*
C[C@@H](NC(=O)c1[nH]cnc1C(=O)Nc1ccccc1F)c1ccccc1 | -7.4 | · | · | · | · | 2.0 | ·
Cc1ccc(N(CC(=O)N2CCCCCC2)S(C)(=O)=O)c(C)c1 | -9.2 | · | · | · | · | -10.4 | ·
Cc1ccc(C(=O)O/N=C(\N)Cc2cccs2)cc1[N+](=O)[O-] | 1.6 | 3.2 | 13.5 | 36.3* | 5.5 | -0.3 | 12.4
CN(Cc1nc(-c2cnccn2)no1)Cc1cccc2ccccc12 | -6.7 | 4.1 | 0.8 | 4.1 | 3.6 | -1.2 | ·
Cc1ccc(N2CCN(C(=O)CNS(=O)(=O)c3ccc(Br)s3)CC2C)cc1 (configuration not stated) | 8.6 | 11.5 | 2.9 | 35.9* | 5.1 | -8.1 | 23.7
CCOc1cc(N2CCOCC2)c(OCC)cc1NC(=O)c1ccc(S(=O)(=O)N2CC(C)OC(C)C2)cc1 (configuration not stated) | -6.7 | -0.7 | · | 2.9 | -10.1 | 4.4 | ·
Cc1cccc(-n2c(C)cc(/C=C3\NC(=O)NC3=O)c2C)c1 | 2.1 | 6.2 | -3.0 | 5.8 | 2.9 | -0.8 | ·
CC(=O)Nc1cccc2c1Cc1ccccc1-2 | -3.6 | 2.2 | 8.7 | 42.2* | 2.0 | -4.0 | -1.7
O=C(NC1CCCCC1)C(c1ccncc1)N(C(=O)Cn1nnc(-c2cccs2)n1)C1CCCC1 (configuration not stated) | -10.9 | -1.4 | 6.4 | 61.7* | -4.0 | -7.0 | 53.8*
CCOC(=O)c1nnn(-c2nonc2-n2cccc2)c1CCl | 0.3 | 0.7 | 0.3 | 31.4* | 4.9 | -8.4 | 43.6*
Cc1ccc(NC(=O)Cc2nc(COC(=O)Cc3cccc(C(F)(F)F)c3)cs2)cc1 | -1.3 | 10.3 | · | 47.2* | -2.1 | 10.9 | 1.2
COc1ccccc1C(=O)NC(=O)COC(=O)CCOc1ccccc1C | 17.9 | 11.9 | 9.3 | 16.7 | 3.6 | 0.5 | ·
CC(C)(C)c1ccc(S(=O)(=O)N2CC(C(=O)O)Oc3ccc(Cl)cc32)cc1 (configuration not stated) | -1.0 | 21.4 | 6.5 | 34.1* | -2.5 | -12.8 | 18.6
C[C@H]1CN(c2ccccc2)C(=O)[C@@H]1CC(=O)Nc1ccc(Br)cc1 | 0.2 | · | · | · | · | -13.2 | ·
C/C(=N/OC(=O)c1ccc(C)cc1)c1cccs1 | -8.2 | -3.5 | 15.8 | 69.5* | -1.9 | -11.6 | 51.5*
COc1cc(NC(=S)N2CCN(S(=O)(=O)c3ccccc3)CC2)cc(OC)c1 | -2.4 | 4.7 | · | 4.9 | 3.5 | 4.8 | ·
CC1CCC(NC(=O)c2cccc(S(=O)(=O)N3CCOCC3)c2)CC1 (configuration not stated) | -9.9 | · | · | · | · | 3.1 | ·
Cc1ccc(C)c(OCCC(=O)OCC(=O)Nc2cc(S(=O)(=O)N3CCCCC3)ccc2C)c1 | -6.6 | 0.3 | 18.6 | 1.3 | 1.1 | -19.7 | ·
Cc1ccc(NC(=O)COC(=O)CN2CCSC2=O)cc1Cl | 0.9 | · | · | · | · | -5.5 | ·
COCC(=O)N(C)C[C@H]1N[C@@](C)(C(=O)OC)[C@H]2C(=O)N(C)C(=O)[C@@H]12 | 2.7 | -1.5 | -1.2 | 1.8 | 10.7 | -2.6 | ·
NS(=O)(=O)c1cccc(NC(=O)COC(=O)CC2CC3CCC2C3)c1 (configuration not stated) | -5.0 | 20.8 | 1.5 | 34.6* | 5.5 | 2.6 | 18.7
Nc1ccc(C(=O)OCCc2ccccc2)cc1 | -16.7 | 7.4 | 8.9 | 18.2 | 1.3 | 3.4 | ·
CC1CCCN(C(=O)COC(=O)c2ccc3[nH]c4c(c3c2)CCCC4)C1 (configuration not stated) | 7.9 | 5.0 | 9.0 | 41.2* | -2.4 | 1.5 | 26.2
O=C(COC(=O)c1ccc(Br)cc1)NC1CCCC1 | -4.0 | -0.8 | 18.5 | 67.3* | 3.9 | 3.5 | 69.1*
O=C(COC(=O)/C=C/c1ccccc1Cl)NC1CCCCCC1 | -4.5 | -0.9 | 20.7 | 71.7* | 6.3 | -6.4 | 74.5*

Screens: PubChem, The Scripps Research Institute Molecular Screening Center
